Source: the OligoGym collection

biological target: CDC34; test: pooled miR-30 sensor sort-seq; sequence = guide strand; conditions: shRNA
Note: reference of the scale not given here.

**Q.** TAGTCGATGGGGAACTTGAGGC was tested. Which sensor-assay potency score (higher = more potent) did it give?
**A.** -1.23

**Q.** With TTCCACTTCCTGTACATCACGG as the sequence, how does the sensor-assay potency score (higher = more potent) read?
**A.** -0.553

**Q.** For TCCTCGTAGTAGTCGTCGTAGA, which sensor-assay potency score (higher = more potent) is on record?
**A.** -1.72

**Q.** For TAGTCGTCGTAGAAGAGGTCTG, which sensor-assay potency score (higher = more potent) is on record?
**A.** -0.479

**Q.** How did the sensor-assay potency score (higher = more potent) turn out when TTGCTCTCTTTCCACTTCCTGT was run?
**A.** -0.991

**Q.** With TTGGTCTTCACGCAGTACTCGG as the sequence, how does the sensor-assay potency score (higher = more potent) read?
**A.** -1.15

**Q.** How did the sensor-assay potency score (higher = more potent) turn out when TTAGGGTGCCACATCTTGGTCA was run?
**A.** -0.421

**Q.** For TAGGGTGCCACATCTTGGTCAG, which sensor-assay potency score (higher = more potent) is on record?
**A.** 0.104

**Q.** With TCGTCGTAGAAGAGGTCTGAGC as the sequence, how does the sensor-assay potency score (higher = more potent) read?
**A.** -1.59

**Q.** Which sensor-assay potency score (higher = more potent) does the source give for TTCCTGTACATCACGGAGGCGT here?
**A.** -0.234

**Q.** How did the sensor-assay potency score (higher = more potent) turn out when ACACTCAGGAGAATGGTCCTGA was run?
**A.** 0.312

**Q.** TCGTAGTAGTCGTCGTAGAAGA was tested. Which sensor-assay potency score (higher = more potent) did it give?
**A.** -1.53

**Q.** How did the sensor-assay potency score (higher = more potent) turn out when TCGTAGAAGAGGTCTGAGCCCT was run?
**A.** -0.356

**Q.** For TAGATCGCCCTCGTCCACCAGT, which sensor-assay potency score (higher = more potent) is on record?
**A.** -0.743

**Q.** Which sensor-assay potency score (higher = more potent) does the source give for TGGTCTTCACGCAGTACTCGGC here?
**A.** -1.2

**Q.** Which sensor-assay potency score (higher = more potent) does the source give for ATGATGTCTGTGTACTCCCGAT here?
**A.** -1.21

**Q.** With TCATCGTCCCCGAAGCAGCTGT as the sequence, how does the sensor-assay potency score (higher = more potent) read?
**A.** -0.635

**Q.** How did the sensor-assay potency score (higher = more potent) turn out when TCGTCCACCAGTGTCACGCGGA was run?
**A.** -0.898

**Q.** With TAGTAGTCGTCGTAGAAGAGGT as the sequence, how does the sensor-assay potency score (higher = more potent) read?
**A.** -0.785

**Q.** With TCCACTTCCTGTACATCACGGA as the sequence, how does the sensor-assay potency score (higher = more potent) read?
**A.** -0.313

**Q.** Which sensor-assay potency score (higher = more potent) does the source give for TAGAAGAGGTCTGAGCCCTCGT here?
**A.** -0.00353

**Q.** For TTGAGCTCCAGCAGCAGCGCCT, which sensor-assay potency score (higher = more potent) is on record?
**A.** -0.656

**Q.** How did the sensor-assay potency score (higher = more potent) turn out when TGTCTGTGTACTCCCGATCCTT was run?
**A.** -1.06

**Q.** Which sensor-assay potency score (higher = more potent) does the source give for TTGGTCAGGAACCGAAAGGCTG here?
**A.** -0.731

biological target: CDC42BPB; test: as above; conditions: shRNA

**Q.** TTTGATTTTGGAAATCTCTTGC was tested. Which sensor-assay potency score (higher = more potent) did it give?
**A.** 0.44

**Q.** For TACTATTCTCTTAAGGTCCTAG, which sensor-assay potency score (higher = more potent) is on record?
**A.** -0.0384

**Q.** Which sensor-assay potency score (higher = more potent) does the source give for TTTCCTTGGACAACACTGGAGG here?
**A.** -0.765

**Q.** For TTCGATTTCTTCATTTAGCTTT, which sensor-assay potency score (higher = more potent) is on record?
**A.** 0.598

**Q.** For TTATTTCAAAGTCTTCTCGATG, which sensor-assay potency score (higher = more potent) is on record?
**A.** -1.07

**Q.** Which sensor-assay potency score (higher = more potent) does the source give for TAGAGCATCTCATACATGCAGA here?
**A.** -0.774

**Q.** TCATCTTCAAACATGATCCAAA was tested. Which sensor-assay potency score (higher = more potent) did it give?
**A.** -0.68

**Q.** Which sensor-assay potency score (higher = more potent) does the source give for TTCTGAATCATGCACCTCCTTC here?
**A.** -0.418

**Q.** For TTTAATGTCTCTGTGCACGTAA, which sensor-assay potency score (higher = more potent) is on record?
**A.** 0.422

**Q.** Which sensor-assay potency score (higher = more potent) does the source give for TTGAAGTAGATCAAGCGTGGAG here?
**A.** 0.0489

**Q.** Which sensor-assay potency score (higher = more potent) does the source give for TTTCACTTCTAGCACATGGGAG here?
**A.** -0.202

**Q.** Which sensor-assay potency score (higher = more potent) does the source give for TTTGATTTCTTTATCTCGGTTT here?
**A.** 0.716

biological target: CDC42SE1; test: as above; conditions: shRNA

**Q.** For TCATCTGCTCCTGAACTGCACC, which sensor-assay potency score (higher = more potent) is on record?
**A.** -1.23

**Q.** With TTTCTCTACCACACAGCAGCCC as the sequence, how does the sensor-assay potency score (higher = more potent) read?
**A.** -0.51

**Q.** Which sensor-assay potency score (higher = more potent) does the source give for TGGGGTTTCTCTACCACACAGC here?
**A.** -1.01
